Over roughly 25,000 sequences, “ln(normalized median fluorescence intensity)” has its median near 9.3; the highest 2% begin near 10. Shown is part of a subset that was picked to be rich in the highest values.
Each sequence was assayed on PF3D7_0420300 AP2 domain 1 (GST-tagged) (assay: gcPBM binding intensity (ln(normalized median fluorescence intensity)); higher = stronger DNA binding).
Summary of the method: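 DNA-binding domains from P. falciparum, fused to GST and produced in E. coli, were put on an Agilent 4 × 180k double-stranded probe array for 1 h in 1× PBS holding 1% milk, 0.2 mg/ml BSA, 0.5% salmon testes DNA and 0.03% Triton X-100. Probes were primer-extended, 36 bp long and drawn from intergenic genomic regions, with negative controls included. After Alexa488 anti-GST antibody detection and a 488 nm scan, binding intensity was set as the highest Masliner-normalised natural-log median intensity across replicate spots of either probe orientation.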

Sequence | gcPBM binding intensity (ln)
TATATTAACAAAATGGTGCAATAATTTCTATATTGT [GTGCAC_site9430] | 9.21
GCGGCGGTATCATGCACACGTATATATTGTAACAGT [CACACA_site4958] | 9.27
AAATACTGATTTGGTTGTACATGTGCACTATATAAC [XGTACX_site3795] | 9.35
CATACATACAAACACACACACATATATATATATATA [CACACA_site43] | 9.86
TATTTACACAAAATAAAATATATTATATATATATAT [TGCATGCA_negctrl_site381] | 8.93
AAAGAAGGGGGGGGAAAAAAAAATAAAAGAGGAAAA [XGTACX_negctrl_site92] | 9.59
TGATTCATTGATAAGGGTACATTTATAATTATGATA [XGTACX_site6319] | 9.02
ATATAACAGAAACACACACACATATATATATATTAT [CACACA_site4140] | 10.2
AAAAAGTGACTCCTTACACACTTTACATAATTTAGT [CACACA_site4606] | 9.46
AAAAAAAAAAAACACACACACACACCGACACATACA [CACACA_site5576] | 10.2
ATATATATGGAAACAGTGCAATACATATATATATAT | 9.71
CAAACACCCAAACACACACACACATACATACATACA [CACACA_site8044] | 10.2
AAAAATTTGGCATACACACACACACCGACACAGACA [CACACA_site4489] | 10.1
ACAACATATGTTATCACACACATATAAATATAAATA [CACACA_site7038] | 9.54
AAAAAAAAAAAAAAAAAAAAAAATATATATATATAT [XGTACX_negctrl_site33] | 9.26
CACGCACGCAGACACACACACACACGCACATATATA [CACACA_site6303] | 10.3
CCCACAGACGGACACACACACACACCGACACATATA [CACACA_site4356] | 10.2
ATAATATATATATTTTGTACACATGAAAAGGAGGAT [XGTACX_site5034] | 9.52
TGAAAAAAGAAAAATACACACATATAACATAATATA [CACACA_site7126] | 9.83
TATACACCCGGACACACACACATATATATATATATA [CACACA_site5030] | 9.94
TACATACATACATACACACACACATATAAATACATA [CACACA_site4626] | 10.2
AGAAATATATCTATTTGTCCGTATATTCATATTTAT [XGTACX_site8427] | 9.4
TGATCAATGGATTTAACACACAAAAAAAAAAAAAAA [CACACA_site3845] | 9.11

Sequence | gcPBM binding intensity (ln)
TAATAATAGTAAATATGTACATATATATATATATAG [XGTACX_site4602] | 9.26
GCATATTTTATAATTTTACACACCATATAAAATAAT [CACACA_site8904] | 9.51
AACATACACATATACACACACACATATATACCTATA [CACACA_site6643] | 10.4
TAAAATATGGAAATCACACATTTATTAAAATATATA [CACACA_site4623] | 9.13
AATGGAAAAATAGGCACACACACATATATACATATA [CACACA_site1298] | 10.2
AAAAAAAAAAAAAAAACACACACATACACCCAAAAA [CACACA_site7910] | 9.69
TATTAATTCATTTTTTTTTTTTTTTTTTTTTTTTTT [CACACA_negctrl_site1215] | 9.13
TAATTTTTAATTGTAGCATGCAGTATTTTTAAATAT [TGCATGCA_site140] | 8.97
AAAAACGATTAATGTGTACACACATAGTTATAAACA [CACACA_site8659] | 9.74
TATATATATATATACACACACACCCTAAAAATATAT [CACACA_site1611] | 9.97
AGGAGACTTAAAAAAAGTACAAAAAAAAAAAAAAGC [XGTACX_site1576] | 9.65
ATCGTTATATAATGTTGTACTTGTTATATATATATA [XGTACX_site7582] | 9.7
TCTATATAGATTTGCACACATAAAAATGCTTATATA [CACACA_site2389] | 9.27
AAAAAAATTGGGAAAAGTACTTGCAGCTAGCTAAAA [XGTACX_site5178] | 9.18
TTAATGGCAAAATAGGCACACACACCGATACATATA [CACACA_site8263] | 9.91
TGTAATAATCTTCATTTCTTTTTTTTTTTTTTTTGT [CACACA_negctrl_site1388] | 8.96
ACGTTTACGTTATTATGTACGTAATATATCATACCT [XGTACX_site5006] | 9.09
AAAAAAAAAAAAAACACACACACACGCAGATATATA [CACACA_site6672] | 10.1
ATTATATTAATTTATAGTACAATATTTATATATATG [XGTACX_site4668] | 9.2
CTTCAATTAAAATTCACACATATAAATTAAAATATT [CACACA_site6129] | 9.06
ATCAACAAAACATACACACACATATAGATTTATATA [CACACA_site7415] | 10
AAAAAAAAAAAAAATACACACACACCGATATATATA [CACACA_site8142] | 10.1
AAGGATATAACATACACACACACACCCATATATATA [CACACA_site4142] | 10.3

Sequence | gcPBM binding intensity (ln)
TAAATATATAAATACACACACACCAAAGCAATAGAT [CACACA_site5605] | 10.2
AATGGAAAAATAGGCACACACACATAAATACAGATA [CACACA_site4844] | 10.3
AACTTTGGCAAACACACACACACACCCACACCCACA [CACACA_site588] | 10.3
ACATATAAAATATATACACACATATAAATACATTAA [CACACA_site3867] | 9.75
TACTCCTCAATATTATGTACATATAATAGTTATAAA [XGTACX_site8551] | 9.23
AAAAAAAACAAACACACACACAAATATTTATATATT [CACACA_site436] | 10.1
TATTTATACCTATACACACACACACGGATATTTATA [CACACA_site7123] | 10.2
TTTTAACATAGAAGTACACACATATAATCAATCATA [CACACA_site5313] | 9.6
CAAAAGAAGGTAAACACACACACACGCATACAAAAA [CACACA_site7724] | 10.1
AAATAAATAAAAAACACACACAAATAAATAAATATA [CACACA_site2249] | 10.1
ATAATTTGTGGACACACACACACACCGACATATATA [CACACA_site8718] | 10.2
ATGTGTATAATTAAATGTACATATATATATATATAT [XGTACX_site829] | 9.52
AAAAAAAAAAAACACACACACACATTCAATATAAAA [CACACA_site40] | 10
CAAAAAATGAAACACACACACACACCCATAAATAAA [CACACA_site1231] | 10.1
CCACAGGATTGGTTCAAACACACATATTATATGACT [CACACA_site661] | 9.39
ATTAAATACATTAACACACACACAAATAAATACATA [CACACA_site5583] | 10.3
AAAAATTTGGCATACACACACACACGCACACGCACA [CACACA_site6422] | 10.2
AGTATATAAAATACTGTATCGATGGGGGAGGGCGCA [CACACA_negctrl_site1612] | 10
GGTGGTGGTGGGTGGGTGCTTCTATTATTATATTAT [GTGCAC_site9391] | 10.7
AGAAAGGATATTATATGTACATATCTTTGTATTTTT [XGTACX_site5040] | 9.36
TATATACATATATACACACACATATATATATATATA [CACACA_site2805] | 9.6
AAAAAAAAAAAAAACACACACACACGCAAATACATA [CACACA_site6474] | 10.2
TCATAAATTAAACACACACACACATCTGGATACCCC [CACACA_site9096] | 10.3

Sequence | gcPBM binding intensity (ln)
CGCGCACCCAGACACACACACACACCGATATATATA [CACACA_site8687] | 10.2
ATCTTATATGATCACACACACACGCACAAAACAGAA [CACACA_site4913] | 10.1
ACGTTTTATAATTAATGTACAAATATTAAAATTGCA [XGTACX_site7869] | 9.07
TATATATGTATATATGGTACAGAATATTCTACATTA [XGTACX_site5077] | 9.23
AATGTGTAGACACGCACACACAAAAAAATATTTATA [CACACA_site7384] | 9.6
CGCATACACCAACACACACACACATATATATATATA [CACACA_site635] | 10.2
CATATACATAAACACACACACACATAAATAAATATA [CACACA_site4864] | 10.2
TTTACATATTTATATACACACTTTTGCGTGCGTGGT [CACACA_site6647] | 9.21
TAAATTAAAAGACACACACACAAAAAAAAAAAAAAA [CACACA_site7131] | 9.66
AATGAACTCACGAGCACACACACACCGATATATATA [CACACA_site4710] | 10
ATATTTTTTTTTTTCACACACATTTAGATTGTATTA [CACACA_site3137] | 9.86
TTTCATTTCACAGACACACACACACCCTATATTTCC [CACACA_site3906] | 10.2
TGTTCTTTGTTCAGCGCATGTAAAATAAAATAAAAT [TGCATGCA_site629] | 9.04
TTCATTCTATAAAACACACAAATATTTTTGTATCCC [CACACA_site6458] | 9.2
AAAGATAAAAAAAGTACACACACACCGATATATATA [CACACA_site9006] | 10.2
TTTATCCTTCTTTTGAGTACTCAAAGAGACCTATAA [XGTACX_site8050] | 8.83
ACCCATAAAAAGGATACACACACACCCACCCATATA [CACACA_site8205] | 10.4
TATATATTGCCCTTCACACACACACCCATATATATA [CACACA_site2493] | 10.2
GAGATAAAATAAAACACACACATATATATATAGAAT [CACACA_site2197] | 10.1
AATTAACAAAAACACACACACACACCGACAAAAAAA [CACACA_site4444] | 10.3
TATTTATATTTATATACACACATACATATTTATATT [CACACA_site6535] | 9.57
TATAGATACATATACACACACACACCCACATATATA [CACACA_site3436] | 10.2
AACTAATAAAAAAAAAAAACATTAAACAGGACAAAT [XGTACX_negctrl_site287] | 9.78
